# Test results: PubChem BioAssay (Tox21)
# Values joined by “and” are separate entries in the source; they are usually repeats but may differ in a detail not shown here. Identical values can stand only once. Records with an inconclusive call do not appear. A call without a number means that no potency is given here. More than one record can exist for a structure, and the calls need not agree. Active and inactive are the calls of the source. Unless noted, calls come from the whole dose curve; as a rule, active = well fitted curve in the direction sought with a large enough effect in the repeat runs; inconclusive = weak or mixed curves; inactive = no such curve, though single readings can be large; an effect the other way counts as inactive or inconclusive.
# Legend:
# [1] = qHTS assay to identify small molecule agonists of the estrogen receptor alpha (ER-alpha) signaling pathway in the presence of an antagonist - cell viability counter screen (AID 1259386);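 note: series mostly up to about 92 µM; cells exposed to compounds for 22 h at 37 °C before the viability read; nearly all actives have a fitted effect of over 30% in size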
# Procedure, shortened: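 Using estrogen-depleted VM7Luc4E2 cells, the 15-concentration compound series was applied together with 10.0nM ICI-182,780 and incubated 22hr at 37C/5% CO2. Cell viability was then scored by CellTiter-Fluor.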
# [2] = target: Progesterone receptor (Homo sapiens) (UniProt P06401); test: qHTS assay to identify small molecule agonists of the progesterone receptor (PR) signaling pathway (AID 1346784; calls by dose curve; note: nearly all actives have a fitted effect of over 30% in size)
# Procedure, shortened: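 Seed PR-UAS-bla HEK 293T cells (2% charcoal-stripped FBS), incubate 6 hr at 37C; add compounds in DMSO, 16 hr at 37C; add LiveBLAzer B/G substrate, 2 hr RT; read fluorescence intensity.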
# [3] = target: Progesterone receptor (Homo sapiens) (UniProt P06401); test: qHTS assay to identify small molecule antagonists of the progesterone receptor (PR) signaling pathway (AID 1346795; active = well fitted inhibition curve with a large enough effect in the signal ratio in the repeat runs, not every such curve was filed as active; the % refers to the signal ratio)
# Procedure, shortened: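 Screening used a GripTite HEK293T line with PR-responsive UAS-beta-lactamase. Cells were challenged with compound in the presence of 1 nM R5020 final for 16 hr at 37C; B/G FRET substrate, 2 hr room temperature, fluorescence.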
# [4] = qHTS assay to identify small molecule antagonists of the progesterone receptor (PR) signaling pathway - cell viability counter screen (AID 1346798); note: nearly all actives have a fitted effect of over 50% in size; note: potency is the fitted concentration of half-maximal effect
# Procedure, shortened: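 Measures cytotoxicity in parallel with the PR antagonist reporter read: HEK293T PR-UAS-bla cells get compound and R5020 for 16 hr, and remaining viable cells are quantified by CellTiter-Glo luminescence.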
# [5] = qHTS assay to identify small molecule agonists of the progesterone receptor (PR) signaling pathway - cell viability counter screen (AID 1346799; calls by dose curve; note: nearly all actives have a fitted effect of over 45% in size; note: potency is the fitted concentration of half-maximal effect)
# Procedure, shortened: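 Using the same plates as the PR reporter screen, HEK293T PR-UAS-bla cells received compounds for 16 hr at 37C and were then lysed with CellTiter-Glo; luminescence was read 30 min later at room temperature.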
# [6] = qHTS assay to identify small molecule antagonists of the TGF-beta/Smad signaling pathway - cell viability counter screen (AID 1346824); note: nearly all actives have a fitted effect of over 50% in size
# Procedure, shortened: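 SBE-bla HEK 293T cells, incubated overnight, then compound plus 0.25 ng/mL TGF-beta1 (stock added) for 5 hr at 37 C. Viability was read in the same wells by CellTiter-Glo luminescence after 30 min at room temperature.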
# [7] = qHTS assay to identify small molecule agonists of the TGF-beta/Smad signaling pathway - cell viability counter screen (AID 1346829); note: top concentration of the series differs between compounds; nearly all actives have a fitted effect of over 45% in size
# Procedure, shortened: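 After overnight seating at 37 C and 5% CO2, reporter cells got compounds for 5 hr and FRET substrate for 2 hr; cell viability then came from CellTiter-Glo luminescence.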
# [8] = qHTS assay to identify small molecule agonists of the TGF-beta/Smad signaling pathway (AID 1346859; active = well fitted activation curve with a large enough effect in the signal ratio in the repeat runs, not every such curve was filed as active; the % refers to the signal ratio; note: potency is the fitted concentration of half-maximal effect; for activation: series mostly up to about 77 µM)
# Procedure, shortened: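 Beta-lactamase reporter activity downstream of Smad binding elements was measured in stably transfected HEK 293T cells; compounds were incubated for 5 hr, substrate for 2 hr at room temperature.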
# [9] = target: Thyrotropin-releasing hormone receptor (Homo sapiens) (UniProt P34981); test: qHTS assay to identify small molecule antagonists of the thyrotropin-releasing hormone receptor (TRHR) signaling pathway (AID 1346877; active = well fitted inhibition curve with a large enough effect in the repeat runs, not every such curve was filed as active; note: series mostly up to about 51 µM)
# Procedure, shortened: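 Calcium signal in dye-loaded TRHR/HEK293 cells; compounds added 5 min before TRH (1 nM final); fluorescence monitored 3 min at 1 s steps.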
# [10] = target: Thyrotropin-releasing hormone receptor (Homo sapiens) (UniProt P34981); test: qHTS assay to identify small molecule agonists of the thyrotropin-releasing hormone receptor (TRHR) signaling pathway (AID 1346891; calls by dose curve;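 note: HEK293 cells expressing TRHR with calcium dye readout; series mostly up to about 58 µM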)
# Procedure, shortened: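 Overnight-plated (18 h, 37 °C, 5% CO2) TRHR-Hek293 cells; 2 h calcium dye at 37 °C; compound in DMSO; 3-min kinetic fluorescence read.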
# [11] = Human pregnane X receptor (PXR) small molecule agonists, qHTS cell viability counter screen (AID 1346977); note: nearly all actives have a fitted effect of over 50% in size; note: potency is the fitted concentration of half-maximal effect
# Procedure, shortened: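 After a 5hr pre-incubation, PXR-Luc HepG2 cells received compounds plus positive control in DMSO and were kept 24hr at 37C. Cell viability was quantified by fluorescence from CellTiter-Fluor added for the final hour.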
# [12] = Caspase-3/7 induction in HepG2 cells by small molecules, qHTS assay (AID 1346978); note: nearly all actives have a fitted effect of over 15% in size; note: potency is the fitted concentration of half-maximal effect
# Procedure, shortened: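 Wild-type HepG2 cells, 2,000/well, settled 5 hr at 37 C and 5% CO2, then compound-treated for 17 hr; caspase-3/7 activity read by luminescent Caspase-Glo 3/7 after 30 min at room temperature.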
# [13] = Caspase-3/7 induction in CHO-K1 cells by small molecules, qHTS cell viability counter screen (AID 1346979); note: nearly all actives have a fitted effect of over 35% in size; note: potency is the fitted concentration of half-maximal effect
# Procedure, shortened: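 Multiplexed with Caspase-Glo 3/7 in CHO-K1 cells, this counter screen added CellTiter-Fluor after 16hr of compound exposure and recorded fluorescence 1hr later.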
# [14] = Caspase-3/7 induction in CHO-K1 cells by small molecules, qHTS assay (AID 1346980); note: nearly all actives have a fitted effect of over 15% in size
# Procedure, shortened: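 Wild-type CHO-K1 cells exposed to compounds for 17hr at 37 C, 5% CO2. Caspase-3/7 activity then measured by Caspase-Glo 3/7 luminescence after 30min at room temperature.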
# [15] = Caspase-3/7 induction in HepG2 cells by small molecules, qHTS cell viability counter screen (AID 1346981); note: nearly all actives have a fitted effect of over 30% in size; note: potency is the fitted concentration of half-maximal effect
# Procedure, shortened: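 After a 5-hr attachment period at 37 C and 5% CO2, wild-type HepG2 cells received compounds in DMSO. Sixteen hours later CellTiter-Fluor was dispensed and the fluorescent signal quantified after a further hour.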
# [16] = target: Nuclear receptor subfamily 1 group I member 2 (Homo sapiens) (UniProt O75469); test: Human pregnane X receptor (PXR) small molecule agonists, qHTS assay (AID 1346982); note: nearly all actives have a fitted effect of over 35% in size; note: potency is the fitted concentration of half-maximal effect
# Procedure, shortened: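 Tox21 qHTS; PXR-Luc HepG2; compounds pinned from DMSO; 24 hr, 37 C; ONE-Glo luciferase detection, 30 min room temperature.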
# [17] = target: Acetylcholinesterase (Homo sapiens) (UniProt P22303); test: Acetylcholinesterase (AChE) small molecule antagonists: colormetric cell-based qHTS assay (AID 1347395; calls by dose curve; note: nearly all actives have a fitted effect of over 30% in size; note: potency is the fitted concentration of half-maximal effect)
# Procedure, shortened: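 In this cell-based qHTS, attached SH-SY5Y cells were treated with test chemicals for 30 min, after which acetylthiocholine hydrolysis was followed by DTNB colour development over 90 min at 37 C.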
# [18] = target: Nuclear receptor subfamily 1 group I member 2 (Rattus norvegicus) (UniProt Q9R1A7); test: Rat pregnane X receptor (rPXR) activation by small molecules, qHTS assay (AID 1346983); conditions: rPXR luciferase reporter cells, One-Glo luminescence, 24 h; stronger effect = higher value; note: nearly all actives have a fitted effect of over 20% in size
# Procedure, shortened: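 Cell-based rPXR activation assay: rPXR cells, 2,000 per well, rested 5hr at 37 C, then exposed to compounds in DMSO for 24 hr at 37 C. Luciferase activity read by One-Glo luminescence after 30 min at room temperature.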
# [19] = target: Nuclear receptor subfamily 1 group I member 2 (Homo sapiens) (UniProt O75469); test: CYP3A4 induction through human pregnane X receptor (PXR) by small molecules, qHTS assay (AID 1346984); note: nearly all actives have a fitted effect of over 40% in size
# Procedure, shortened: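 Cells (DPX-2; HepG2 with PXR element plus CYP3A4-promoter luciferase) settled 5hr, then were treated 24hr at 37C. A 3hr, 3uM-final Luciferin-IPA step preceded luminescence measurement with One-Glo.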
# [20] = target: Nuclear receptor subfamily 1 group I member 2 (Homo sapiens) (UniProt O75469); test: Human pregnane X receptor (PXR) activation by small molecules, qHTS assay (AID 1346985); note: nearly all actives have a fitted effect of over 40% in size; note: potency is the fitted concentration of half-maximal effect
# Procedure, shortened: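 DPX-2 cells (HepG2 co-transfected with a PXR response element and a CYP3A4-promoter luciferase construct) were seeded at 2,000 per well, rested 5 hr at 37C, then exposed to DMSO-dissolved compounds for 24 hr. Activation was read as luciferase luminescence.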
# Nuclear receptor subfamily 1 group I member 2 (Rattus norvegicus), sequence (Q9R1A7 whole entry, looked up): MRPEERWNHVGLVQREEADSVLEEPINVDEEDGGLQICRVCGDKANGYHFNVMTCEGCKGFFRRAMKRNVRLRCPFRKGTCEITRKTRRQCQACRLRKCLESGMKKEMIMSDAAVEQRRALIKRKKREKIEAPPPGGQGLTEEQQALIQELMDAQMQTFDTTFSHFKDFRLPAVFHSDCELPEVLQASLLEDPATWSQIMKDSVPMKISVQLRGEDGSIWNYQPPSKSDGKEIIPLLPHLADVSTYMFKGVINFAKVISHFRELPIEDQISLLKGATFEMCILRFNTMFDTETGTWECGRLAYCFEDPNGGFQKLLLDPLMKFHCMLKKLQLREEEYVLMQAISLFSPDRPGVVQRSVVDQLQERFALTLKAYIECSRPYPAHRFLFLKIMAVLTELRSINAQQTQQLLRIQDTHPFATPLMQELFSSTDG
# Nuclear receptor subfamily 1 group I member 2 (Homo sapiens), sequence (O75469 whole entry, looked up): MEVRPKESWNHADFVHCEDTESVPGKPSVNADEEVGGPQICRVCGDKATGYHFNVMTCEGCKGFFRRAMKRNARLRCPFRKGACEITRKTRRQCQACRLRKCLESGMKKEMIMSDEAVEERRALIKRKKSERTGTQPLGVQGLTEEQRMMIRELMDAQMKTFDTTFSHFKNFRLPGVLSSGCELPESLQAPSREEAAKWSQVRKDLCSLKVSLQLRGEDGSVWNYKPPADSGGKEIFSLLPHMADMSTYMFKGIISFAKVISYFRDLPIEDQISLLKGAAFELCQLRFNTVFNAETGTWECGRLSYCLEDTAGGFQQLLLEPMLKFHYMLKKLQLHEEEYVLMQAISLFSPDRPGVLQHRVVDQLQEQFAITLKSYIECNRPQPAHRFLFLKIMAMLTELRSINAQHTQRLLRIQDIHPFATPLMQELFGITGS
# Thyrotropin-releasing hormone receptor (Homo sapiens), sequence (P34981 whole entry, looked up): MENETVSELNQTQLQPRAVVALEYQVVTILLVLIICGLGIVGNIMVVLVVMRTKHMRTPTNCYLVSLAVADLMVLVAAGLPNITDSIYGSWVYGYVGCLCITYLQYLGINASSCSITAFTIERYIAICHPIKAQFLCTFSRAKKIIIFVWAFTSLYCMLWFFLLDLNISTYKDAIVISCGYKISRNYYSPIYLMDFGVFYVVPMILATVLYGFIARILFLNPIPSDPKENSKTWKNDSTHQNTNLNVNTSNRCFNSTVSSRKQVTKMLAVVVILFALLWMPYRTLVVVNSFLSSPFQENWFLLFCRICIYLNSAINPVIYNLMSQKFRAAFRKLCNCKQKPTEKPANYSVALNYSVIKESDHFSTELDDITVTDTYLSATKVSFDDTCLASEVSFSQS
# Progesterone receptor (Homo sapiens), sequence (P06401 whole entry, looked up): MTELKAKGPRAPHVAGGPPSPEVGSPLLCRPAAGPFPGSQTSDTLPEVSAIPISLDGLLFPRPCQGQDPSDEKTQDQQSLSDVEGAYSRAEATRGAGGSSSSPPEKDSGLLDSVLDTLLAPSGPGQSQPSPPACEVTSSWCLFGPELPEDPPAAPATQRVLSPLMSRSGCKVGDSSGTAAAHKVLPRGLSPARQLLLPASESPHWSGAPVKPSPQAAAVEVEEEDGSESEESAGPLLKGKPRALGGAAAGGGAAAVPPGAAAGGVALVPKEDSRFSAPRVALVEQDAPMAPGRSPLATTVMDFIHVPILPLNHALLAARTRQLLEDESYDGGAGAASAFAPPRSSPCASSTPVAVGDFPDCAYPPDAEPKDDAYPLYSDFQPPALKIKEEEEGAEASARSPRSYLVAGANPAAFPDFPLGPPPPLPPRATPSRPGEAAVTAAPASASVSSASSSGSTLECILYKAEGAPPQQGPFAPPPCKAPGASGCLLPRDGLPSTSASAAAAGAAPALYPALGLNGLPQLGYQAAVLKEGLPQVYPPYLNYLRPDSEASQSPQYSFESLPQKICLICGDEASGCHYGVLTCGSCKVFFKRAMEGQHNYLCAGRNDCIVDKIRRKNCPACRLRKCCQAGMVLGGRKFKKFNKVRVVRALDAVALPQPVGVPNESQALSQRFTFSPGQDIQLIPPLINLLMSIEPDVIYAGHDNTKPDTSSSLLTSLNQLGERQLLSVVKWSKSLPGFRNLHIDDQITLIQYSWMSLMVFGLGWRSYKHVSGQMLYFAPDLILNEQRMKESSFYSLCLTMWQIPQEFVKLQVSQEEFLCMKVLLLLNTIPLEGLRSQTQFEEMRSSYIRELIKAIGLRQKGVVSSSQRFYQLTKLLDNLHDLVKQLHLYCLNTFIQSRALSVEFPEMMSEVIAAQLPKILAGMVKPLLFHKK
# Acetylcholinesterase (Homo sapiens), sequence (P22303 whole entry, looked up): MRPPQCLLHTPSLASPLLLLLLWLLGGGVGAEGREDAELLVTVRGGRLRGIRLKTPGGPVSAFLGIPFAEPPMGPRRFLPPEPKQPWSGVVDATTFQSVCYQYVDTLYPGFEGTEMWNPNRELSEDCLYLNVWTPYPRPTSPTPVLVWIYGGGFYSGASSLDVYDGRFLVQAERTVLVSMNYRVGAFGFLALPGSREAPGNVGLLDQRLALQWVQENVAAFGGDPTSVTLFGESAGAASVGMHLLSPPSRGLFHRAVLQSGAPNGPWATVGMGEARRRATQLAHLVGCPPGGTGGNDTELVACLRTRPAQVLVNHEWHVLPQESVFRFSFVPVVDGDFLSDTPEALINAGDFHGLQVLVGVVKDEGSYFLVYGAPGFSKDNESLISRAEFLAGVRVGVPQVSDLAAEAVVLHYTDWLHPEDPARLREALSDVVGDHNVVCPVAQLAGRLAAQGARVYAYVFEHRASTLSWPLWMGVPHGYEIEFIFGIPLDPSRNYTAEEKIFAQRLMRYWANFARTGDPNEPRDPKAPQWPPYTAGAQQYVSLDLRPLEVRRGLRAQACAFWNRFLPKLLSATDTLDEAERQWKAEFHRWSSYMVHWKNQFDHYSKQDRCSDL
SMILES,Potency [1],Potency [2],Potency [3],Potency [4],Potency [5],Potency [6],Potency [7],Potency [8],Potency [9],Potency [10],Potency [11],Potency [12],Potency [13],Potency [14],Potency [15],Potency [16],Potency [17],max activation [18],outcome [19],Potency [20]
Nc1ccc(-c2ccc(N)cc2)cc1,inactive,inactive,inactive,inactive,inactive,inactive,inactive,inactive,inactive,inactive,inactive,inactive,inactive,inactive,inactive,30.3 µM (active) and 1.08 µM (active) and 34.4 µM (active),inactive,–,–,–
CCCC[n+]1ccccc1,inactive,inactive,inactive,inactive,inactive,inactive,inactive,inactive,–,–,inactive,inactive,inactive,inactive,inactive,inactive,–,–,–,–
CCC[N+]1(C)CCCC1,inactive,inactive,inactive,inactive,inactive,inactive,inactive,inactive,–,–,inactive,inactive,inactive,inactive,inactive,inactive,–,–,–,–
COc1ccccc1N,inactive,inactive,inactive,inactive,inactive,inactive,inactive,inactive,inactive,inactive,inactive,inactive,inactive,inactive,inactive,inactive,–,–,–,–
CCCC[n+]1cccc(C)c1,inactive,inactive,inactive,inactive,inactive,inactive,inactive,inactive,inactive,inactive,inactive,inactive,inactive,inactive,inactive,inactive,–,–,–,–
O=C(O)COc1ccc(Cl)cc1Cl,inactive,inactive,inactive,inactive,inactive,inactive,inactive,inactive,–,–,inactive,inactive,inactive,inactive,inactive,inactive,inactive,–,–,–
CCn1cc[n+](C)c1C,inactive,inactive,inactive,inactive,inactive,inactive,inactive,inactive,–,–,inactive,inactive,inactive,inactive,inactive,inactive,inactive,–,–,–
C[N+](C)(C)Cc1ccccc1,inactive,inactive,inactive,inactive,inactive,inactive,inactive,48.7 µM (active) and inactive,–,–,inactive,inactive,inactive,inactive,inactive,inactive,inactive,–,–,–
O=S(=O)(O)O,inactive,–,–,inactive,inactive,inactive,inactive,inactive,–,–,inactive,inactive,inactive,inactive,inactive,–,–,–,–,–
C[C@]12CCC(=O)C=C1CC[C@@H]1[C@@H]2CC[C@]2(C)C(=O)CC[C@@H]12,inactive,inactive,–,–,inactive and 61.1 µM (active),inactive,inactive,inactive,inactive,inactive,inactive,inactive,23.9 µM (active) and inactive,inactive,inactive,53.5 µM (active) and inactive,inactive,-1.07% (inactive),inactive,inactive
CCC(=O)C(CC(C)N(C)C)(c1ccccc1)c1ccccc1 (centres undefined),inactive,inactive,inactive,54.7 µM (active),43.5 µM (active),–,inactive,–,–,–,27.4 µM (active),inactive,inactive,inactive,–,8.67 µM (active) and 60.7 µM (active),inactive,–,–,–
CCOP(=S)(OCC)Oc1ccc2c(C)c(Cl)c(=O)oc2c1,inactive,inactive,–,–,inactive,inactive,inactive,–,inactive,inactive,inactive,inactive,inactive,inactive,inactive,27.6 µM (active) and 19.3 µM (active) and 23.7 µM (active),22.7 µM (active) and 12.6 µM (active) and inactive,9.05% (inactive),inactive,14.1 µM (active)
CCCC[N+]1(C)CCCCC1,inactive,inactive,inactive,inactive,inactive,inactive,inactive,inactive,–,–,inactive,inactive,inactive,inactive,inactive,inactive,inactive,–,–,–
CN(C)[C@@H]1C(=O)C(C(N)=O)=C(O)[C@@]2(O)C(=O)C3=C(O)c4c(O)cccc4[C@@](C)(O)[C@H]3[C@H](O)[C@@H]12,inactive,–,–,inactive,inactive,inactive,inactive,inactive,–,–,inactive,inactive,inactive,inactive,inactive,inactive,–,-4.55% (inactive) and -1.55% (inactive),inactive,inactive
Nc1ccc(-c2ccc(N)c(Cl)c2)cc1Cl,inactive,–,–,–,inactive,inactive,inactive,inactive,inactive,inactive,3.98 µM (active) and 54.5 µM (active),13.8 µM (active),68.9 µM (active) and 1.43 µM (active) and 48.6 µM (active),inactive,9.04 µM (active) and 54.5 µM (active),30.8 µM (active) and 9.69 µM (active),inactive,–,–,–
CC(Cl)(Cl)C(=O)O,inactive,inactive,inactive,inactive,inactive,inactive,inactive,inactive,–,–,inactive,inactive,inactive,inactive,inactive,inactive and 61.3 µM (active),inactive,–,–,–
